Dicer processing: human Dicer pre-microRNA cleavage inhibition; Q9UPY3; hit rate 6% among 47,000; cat-ELCCA pre-miR-21 Dicer processing, chemiluminescence; hits give high values; z-score at 25 µM; in the data active = z-score above about 3, passing the limit was not always enough;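 also: higher signal means more uncleaved substrate so more Dicer inhibition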
A number is an active result. Many of the other results were omitted from the sample, so hits are more common in it than they were.

`COc1cc([N+](=O)[O-])c(OC)cc1SCC(=O)NNC(=S)Nc1cccc(Cl)c1` gave Dicer processing inactive.
Screening Cc1ccccc1C1CC(=O)NC(SCC(=O)OCc2ccccc2)=C1C#N (configuration not stated) returned Dicer processing inactive.
O=C(O)CCSc1n[nH]c2nc3ccccc3n12 was read as Dicer processing inactive.
CSc1sc(C)cc1C1C(C#N)=C(N)N(c2cccnc2)C2=C1C(=O)CC(c1ccccc1)C2 (configuration not stated) was read as Dicer processing 5.8.
CCOC(=O)c1c(NC(=O)c2ccncc2)sc2c1CCC(C(C)(C)C)C2 (configuration not stated) was read as Dicer processing inactive.
For Cc1nc2c(Br)cc(Br)cc2c(=O)n1Cc1cccs1 the results were Dicer processing inactive.
CC(NC(=S)Nc1ccc(Oc2ccc(Cl)cc2)cc1)c1ccccc1 (configuration not stated) was read as Dicer processing 3.9.
Screening Cn1c(S(=O)(=O)Cc2ccc(Cl)cc2)nc2ccccc21 returned Dicer processing inactive.
For CCc1cc(=O)[nH]c(-c2ccc(F)c(Cl)c2)n1 the results were Dicer processing inactive.
For Cc1ccccc1C(=O)c1ccccc1C(=O)O the results were Dicer processing inactive.
`FC(F)(F)c1ccnc(Sc2ccccc2NC(=S)Nc2ccc(Cl)cc2)n1` gave Dicer processing inactive.
N#CC1(Nc2cccc(C(F)(F)F)c2)CCCCCC1 was read as Dicer processing inactive.
`CCOc1ccc(-c2nn3c(COc4ccccc4)nnc3s2)cc1` gave Dicer processing inactive.
For CSCCC(NC(=O)c1ccc(C(F)(F)F)cc1)C(=O)NNS(=O)(=O)c1ccc(Cl)cc1 (configuration not stated) the results were Dicer processing inactive.
`COC(=O)CCC(CCC(=O)OC)(C(C)=O)C(=O)OC` gave Dicer processing inactive.
For Cc1c(C)c(C)c(CNC(=S)NN)c(C)c1C the results were Dicer processing inactive.
For CC(C)C(=O)N(c1ccc2oc(=O)sc2c1)S(=O)(=O)c1ccc(Cl)cc1 the results were Dicer processing inactive.
`CC(C)c1ccc(Nc2cc(=O)[nH]n2C)cc1` gave Dicer processing inactive.
Screening OCCNc1ncnc2ccccc12 returned Dicer processing inactive.
For O=c1c2ccccc2nc(/C=C/c2ccco2)n1Cc1ccccc1 the results were Dicer processing 3.01.
Screening CCOC(=O)/C=C(\C)Nc1cccc(N/C(C)=C/C(=O)OCC)c1C returned Dicer processing inactive.
For CCC1(c2cccc(OC(=O)Nc3ccc(OC(F)(F)F)cc3)c2)CCCCN(C)C1=O (configuration not stated) the results were Dicer processing 3.8.
`ONC=Nc1ccccc1Sc1nc2cc(Cl)ccc2s1` gave Dicer processing 3.1.
COC(=O)c1c(N)sc2c1CCN(C)C2 was read as Dicer processing inactive.
CSc1sc(Cl)c(-c2ccc(Cl)cc2)c1C#N was read as Dicer processing inactive.
Screening Cn1c(=O)c2c(nc(N)n2CCCC(=O)O)n(C)c1=O returned Dicer processing inactive.
Cc1cc2oc(-c3ccccc3C(=O)O)cc(=O)c2cc1C was read as Dicer processing inactive.
O=C(O)c1cc([N+](=O)[O-])ccc1Sc1ccc([N+](=O)[O-])cc1C(=O)O was read as Dicer processing inactive.
Cc1ccc(N2C(=O)c3oc4ccccc4c(=O)c3C2c2ccc(F)cc2)nc1 (configuration not stated) was read as Dicer processing inactive.
For O=C(Nc1ccc(OC(F)(F)F)cc1)Nc1ccc2ccccc2n1 the results were Dicer processing inactive.
COc1cc(Cl)ccc1N/N=C(\C#N)C(N)=O was read as Dicer processing 4.95.
Screening Cc1cccc(Oc2coc3cc(OC(=O)c4ccncc4)ccc3c2=O)c1 returned Dicer processing 27.6.
For CC(C)CCn1c(=O)[nH]c2ccccc21 the results were Dicer processing inactive.
Screening Cc1cc(C)c(S(=O)(=O)Nc2cc(Cl)c3oc(=O)sc3c2)c(C)c1 returned Dicer processing 12.
Screening CN(C)c1ccc(/C=N/NC(=O)N/N=C/c2ccc(N(C)C)cc2)cc1 returned Dicer processing inactive.
Screening Cc1ccc(S(=O)(=O)NCc2cccnc2)cc1-c1nnc2c3ccccc3c(C)nn12 returned Dicer processing inactive.
For COC(=O)c1sc(Sc2cccs2)c2c1CC(C)(C)CC2=O the results were Dicer processing inactive.
COc1ccc(O)c(C(=O)C2c3ccccc3C(=O)N2c2ccc(C)cc2)c1 (configuration not stated) was read as Dicer processing 8.
Screening Cc1onc(-c2ccccc2)c1C(=O)NCc1c(Cl)cccc1Sc1ccc(Cl)cc1 returned Dicer processing inactive.
Screening Fc1ccc(CSc2nnnn2-c2cccc(Cl)c2)cc1 returned Dicer processing inactive.
`COC(=O)C(O)(NC(=O)c1ccccc1C)C(F)(F)F` (configuration not stated) gave Dicer processing inactive.
For COc1ccc(OC)c(CN2CCN(S(=O)(=O)c3ccc(Cl)cc3)CC2)c1 the results were Dicer processing 3.07.
CC(C)C(=O)Nc1c(C(=O)c2ccc(Br)cc2)oc2ccccc12 was read as Dicer processing inactive.

Screens from PubChem.
